HP1b binding inh: HTS for Inhibitors of HP1-beta Chromodomain Interactions with Methylated Histone Tails; AID 540317, 2011; AlphaScreen HP1-beta / biotin-H3K9me3 peptide binding; Potency, µM (doses to about 114 µM), hits mostly inhibitors; Chromobox protein homolog 1 (Homo sapiens), P83916; actives 0.56% (n = 390,000); note: nearly all actives have a fitted effect of over 70% in size
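AlphaScreen: HP1-beta (50 nM) preformed 30 min with biotin-H3(1-18)K9me3 peptide (50 nM) in PBS pH 7.4, 0.01% Tween-20. Compound added for 30 min at RT, then streptavidin donor/nickel chelate acceptor beads (10 ug/mL) for 30 min.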
PI5P4K alpha inh: qHTS for Inhibitors of phosphatidylinositol 5-phosphate 4-kinase (PI5P4K); AID 652105, 2013; max response, %; Phosphatidylinositol 5-phosphate 4-kinase type-2 alpha (Homo sapiens), P48426; actives 1.2% (n = 330,000); PI5P4Kalpha enzyme, ADP-Glo luminescence, 60 min; active compounds read low; active = max response of -50% or lower; inconclusive = between -30% and -50%; inactive = -30% or higher; note: value at the top dose of about 77 µM
Target sequence (P48426 whole entry, looked up): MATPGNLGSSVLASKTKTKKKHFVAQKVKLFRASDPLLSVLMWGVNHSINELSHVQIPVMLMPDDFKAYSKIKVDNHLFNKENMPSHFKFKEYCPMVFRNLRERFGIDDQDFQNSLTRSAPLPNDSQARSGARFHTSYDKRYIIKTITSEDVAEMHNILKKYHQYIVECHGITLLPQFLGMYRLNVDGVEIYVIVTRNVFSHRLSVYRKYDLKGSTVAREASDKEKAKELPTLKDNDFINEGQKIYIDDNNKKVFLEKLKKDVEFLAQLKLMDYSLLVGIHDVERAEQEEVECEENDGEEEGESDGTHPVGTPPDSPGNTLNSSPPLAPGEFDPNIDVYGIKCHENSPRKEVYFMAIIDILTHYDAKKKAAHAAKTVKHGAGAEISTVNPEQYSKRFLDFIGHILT
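qHTS, 1536-well: enzyme/substrate mix, compound by pin tool, 5 microM ATP final; RT 60 min; ADP-Glo reagents 1 (45 min) then 2 (30 min); luminescence.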
PLK1 PBD block: qHTS for Inhibitors of PLK1-PDB (polo-like kinase 1 - polo-box domain): Primary Screen | Plk1 PBD binding of FITC phosphopeptide, fluorescence polarization | Potency, µM, actives largely listed as inhibitors | actives 2.8% (n = 360,000) | AID 720504, 2013; note: series mostly up to about 57 µM; nearly all actives have a fitted effect of over 65% in size
G9a inh: qHTS Assay for Inhibitors of Histone Lysine Methyltransferase G9a | Histone-lysine N-methyltransferase EHMT2 (Homo sapiens), Q96KQ7 | G9a H3K9 monomethylation, AlphaScreen, 2 h | Potency, µM (titrated, usually from 102 µM), most hits filed as inhibitors | actives 8.8% (n = 350,000); note: nearly all actives have a fitted effect of over 75% in size
Target sequence (Q96KQ7 913-1193 limits assumed): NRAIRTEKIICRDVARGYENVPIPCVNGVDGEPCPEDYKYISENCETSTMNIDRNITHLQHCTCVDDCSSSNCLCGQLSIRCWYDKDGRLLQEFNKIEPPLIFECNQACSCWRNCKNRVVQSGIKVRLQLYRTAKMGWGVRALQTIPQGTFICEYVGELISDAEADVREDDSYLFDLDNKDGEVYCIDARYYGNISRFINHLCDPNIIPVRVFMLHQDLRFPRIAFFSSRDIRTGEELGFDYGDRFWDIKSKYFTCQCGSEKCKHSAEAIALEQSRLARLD
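AlphaScreen read-out: biotin-H3K9 peptide (500 nM) methylation by 20 nM enzyme with 20 uM SAM, 2 h at room temperature after 15 min compound preincubation; anti-monomethyl H3K9 antibody plus donor/acceptor beads, 10 min dark.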
JMJD2A Tudor: qHTS Assay for Inhibitors of JMJD2A-Tudor Domain; Lysine-specific demethylase 4A (Homo sapiens), O75164; AlphaScreen JMJD2A-Tudor / H3K4me3 peptide binding; Potency, µM (top dose mostly 114 µM), actives largely listed as inhibitors; actives 4.4% (n = 390,000); AID 504339, 2011; note: nearly all actives have a fitted effect of over 50% in size
BAZ2B inh: qHTS Assay for Inhibitors of BAZ2B | Bromodomain adjacent to zinc finger domain protein 2B (Homo sapiens), Q9UIF8 | actives 4.4% (n = 360,000) | AlphaScreen BAZ2B-H3K14Ac peptide displacement | Potency, µM (titrated, usually from 114 µM), hits mostly inhibitors; note: nearly all actives have a fitted effect of over 60% in size
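AlphaScreen displacement of biotin-H3(5-23)K14Ac peptide (50 nM final) from BAZ2B (50 nM final) in PBS pH 7.4, 0.01% Tween-20; complex preformed 30 min RT, then compounds (top 110 uM) 30 min RT, beads 20 min dark.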
A number is an active result; [ ] = dose if it differs, or a comment. A selection: hits, their analogues and other compounds. The true share with any hit is near 12%. Unless noted, calls come from the whole dose curve; as a rule, active = well fitted curve in the direction sought with a large enough effect; inconclusive = small, poorly fitted or top-dose-only effect, or another doubt; inactive = no such curve, though single readings can be large; an effect the other way counts as inactive or inconclusive.

Screening O=C(CSc1cccc2cccnc12)NCc1ccco1 returned HP1b binding inh inactive, PI5P4K alpha inh inactive, PLK1 PBD block inactive, JMJD2A Tudor inactive and BAZ2B inh inactive.
For Cc1nc2ccc(S(=O)(=O)NC(C(=O)N3CCN(c4ccc(Cl)cc4)CC3)C(C)C)cc2s1 (configuration not stated) the results were HP1b binding inh inactive, G9a inh inactive, JMJD2A Tudor inactive and BAZ2B inh inactive.
CCc1ccc(N(C(=O)c2snc(C(N)=O)c2N)C(C(=O)NCC2CCCO2)c2ccco2)cc1 (configuration not stated) was read as HP1b binding inh inactive, PI5P4K alpha inh inactive, PLK1 PBD block inactive, G9a inh inactive, JMJD2A Tudor inactive and BAZ2B inh inactive.
`C[C@H]1CN([C@@H](C)CO)C(=O)CCCn2nncc2CO[C@H]1CN(C)C(=O)Nc1cccc2ccccc12` gave PI5P4K alpha inh inactive and PLK1 PBD block inactive.
Screening COc1cc(OC)cc(C(=O)Nc2cccc(-c3cn4ccsc4n3)c2)c1 returned HP1b binding inh inactive, G9a inh inactive, JMJD2A Tudor inconclusive and BAZ2B inh 71µM.
`c1ccc(-c2csc(Nc3cccnc3)n2)nc1` gave HP1b binding inh inactive, PLK1 PBD block inactive, G9a inh inconclusive, JMJD2A Tudor inconclusive and BAZ2B inh inconclusive.
Clc1cccc(CN2CCC(Cc3ccccc3)CC2)c1 was read as HP1b binding inh inconclusive, PLK1 PBD block inactive, G9a inh 3.55µM, JMJD2A Tudor 3.16µM and BAZ2B inh 50.1µM.
Screening O=C(N/N=C/c1ccc2ncccc2c1)c1ccco1 returned HP1b binding inh inactive, PI5P4K alpha inh -77, PLK1 PBD block inactive, G9a inh 14µM, JMJD2A Tudor 79µM and BAZ2B inh inactive.
`CC(=O)N(C1=C(Cl)C(=O)c2ccccc2C1=O)C1CCCCC1` gave HP1b binding inh 7.9µM, PI5P4K alpha inh -87, PLK1 PBD block 3.8µM, JMJD2A Tudor 1.6µM and BAZ2B inh 22µM.
Screening Cc1cc(C)n(-c2cc(Cl)ccc2[N+](=O)[O-])n1 returned HP1b binding inh inactive, PI5P4K alpha inh inactive, PLK1 PBD block 27µM, G9a inh inactive, JMJD2A Tudor inactive and BAZ2B inh inactive.
Cc1ccc(Nc2nc(NCCO)c3ccccc3n2)cc1C was read as HP1b binding inh inactive, PI5P4K alpha inh inactive, PLK1 PBD block inactive, G9a inh 79µM, JMJD2A Tudor inactive and BAZ2B inh inactive.
For CC(Cc1ccco1)NC(=O)c1ccc(C(F)(F)F)cc1 (configuration not stated) the results were HP1b binding inh inactive, PI5P4K alpha inh inactive, PLK1 PBD block inactive, G9a inh inactive, JMJD2A Tudor inactive and BAZ2B inh inactive.
COc1c(C)cc(Br)cc1C(=O)NC(=S)NCc1ccco1 was read as HP1b binding inh inactive, PI5P4K alpha inh inactive, PLK1 PBD block inactive, G9a inh inactive, JMJD2A Tudor inactive and BAZ2B inh inactive.
`COc1ccccc1CNC(=O)c1ccccc1SCC(=O)NCc1ccco1` gave HP1b binding inh inactive, PI5P4K alpha inh inactive, PLK1 PBD block inactive, G9a inh 3.2µM, JMJD2A Tudor inactive and BAZ2B inh inactive.
For COC(=O)C1=C(C)N(CCCC(=O)O)C(=O)NC1c1cc2c(cc1[N+](=O)[O-])OCO2 (configuration not stated) the results were HP1b binding inh inactive, PI5P4K alpha inh -62, PLK1 PBD block inactive, G9a inh 7.9µM, JMJD2A Tudor 35µM and BAZ2B inh inconclusive.
Cc1ccc(OCCCCN2CCCCC2)cc1 was read as HP1b binding inh inactive, PI5P4K alpha inh inactive, PLK1 PBD block inactive, G9a inh inactive, JMJD2A Tudor inactive and BAZ2B inh inactive.
O=S(=O)(c1cccc2ccccc12)N1CCC2CC1c1cc(-c3ccc4c(c3)OCO4)ccc12 (configuration not stated) was read as PI5P4K alpha inh inactive and PLK1 PBD block inactive.
`O=C(CCS(=O)(=O)c1ccccc1)N(CCCN1CCOCC1)c1nc2ccccc2s1` gave HP1b binding inh inactive, PI5P4K alpha inh inactive, PLK1 PBD block inconclusive, G9a inh 40µM, JMJD2A Tudor inactive and BAZ2B inh inactive.
`CCCC(=O)Nc1ccc(N2CCOCC2)cc1` gave HP1b binding inh inactive, PI5P4K alpha inh inactive, PLK1 PBD block inactive, G9a inh inactive[12.7 µM], JMJD2A Tudor inactive[11.4 µM] and BAZ2B inh inactive.
Screening O=C1/C(=C/c2ccncc2)SC(=S)N1C1CCCCC1 returned HP1b binding inh inactive, PI5P4K alpha inh inactive, PLK1 PBD block inactive, G9a inh inactive, JMJD2A Tudor inactive and BAZ2B inh inactive.
For CCOc1ccc(NC(=O)CN(C)C(=O)CN2C(=O)c3ccc([N+](=O)[O-])cc3C2=O)cc1OCC the results were HP1b binding inh inactive, PI5P4K alpha inh inactive, PLK1 PBD block inactive, G9a inh inactive, JMJD2A Tudor inactive and BAZ2B inh inactive.
Screening Cc1cccc(NC(=S)NNC(=O)c2ccccc2OC(F)F)c1 returned HP1b binding inh inactive, PI5P4K alpha inh inactive, PLK1 PBD block inactive, G9a inh inconclusive, JMJD2A Tudor inactive and BAZ2B inh inactive.
For Cc1cc(-c2csc(NCc3ccccc3)n2)c(C)n1C the results were HP1b binding inh inactive, PI5P4K alpha inh -54.7, PLK1 PBD block inactive, G9a inh 8.91µM, JMJD2A Tudor 44.7µM and BAZ2B inh 39.8µM.
Screening CC(C)(C)CNc1cc(N2CCOCC2)ccc1[N+](=O)[O-] returned HP1b binding inh inactive, PI5P4K alpha inh inactive, PLK1 PBD block inactive, G9a inh 32µM, JMJD2A Tudor inconclusive and BAZ2B inh inconclusive.
Cc1ccc(NC(=O)Cn2nc(C)cc2C)cc1 was read as HP1b binding inh inactive, PI5P4K alpha inh inactive, PLK1 PBD block inactive, G9a inh inactive, JMJD2A Tudor inactive and BAZ2B inh inactive.
`COc1ccc(S(=O)(=O)Cc2ccc(C(=O)N3CCN(c4cc(Cl)ccc4C)CC3)o2)cc1` gave HP1b binding inh inactive, PI5P4K alpha inh inactive, PLK1 PBD block inactive, G9a inh 25µM, JMJD2A Tudor inactive and BAZ2B inh inactive.
CCNc1ccc(Br)cc(C(=O)/C=C/c2ccc(Cl)cc2Cl)c1=O was read as HP1b binding inh inconclusive, PI5P4K alpha inh inconclusive, PLK1 PBD block inconclusive, G9a inh 8.9µM, JMJD2A Tudor 45µM and BAZ2B inh 45µM.
CCOc1cccc(CN2CCC(CCC(=O)NC3CC3)CC2)c1O was read as HP1b binding inh inactive, PI5P4K alpha inh inactive, PLK1 PBD block inactive, G9a inh inactive, JMJD2A Tudor inactive and BAZ2B inh inactive.
